Data taken from PubChem BioAssay (NCATS).
Results filed as inconclusive are left out. Calls of active or inactive are those of the source. Calls come from the whole dose curve; as a rule, active = well fitted cell-killing curve with a large enough effect; inconclusive = small, poorly fitted or top-dose-only effect, or effect the other way; inactive = no such curve, though single readings can be large or run the other way.
Potency is the fitted concentration of half-maximal effect.

Test: Quantitative High-Throughput drug screen in 47 multiple myeloma cell lines against the NCATS MIPE library collection: Delta47_JCRB cell viability assay (AID 1918925; note: nearly all actives have a fitted effect of over 45% in size)
Details: Delta47 myeloma viability, CellTiter-Glo ATP, 48 h; series mostly up to 45.8 µM; viability (% of DMSO): at the top concentration
In short: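 We plated 500 myeloma cells per well, pinned in MIPE 4.0 compounds, and incubated for 48 hours at 37C. ATP was then quantified with CellTiter-Glo, with DMSO and media-only wells defining 100% and 0%.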
With CCCCCCCCCCCCCCCC(=O)O[C@H]1[C@@H](O)[C@@H](O)[C@@H]([C@H](NC(=O)[C@@H]2C[C@@H](CCC)CN2C)[C@H](C)Cl)O[C@@H]1SC the “viability (% of DMSO)” value was 120% (inactive).
With O=C(Nc1cccc(Cl)c1)Nc1ncc(CCNc2ncnc3ccsc23)s1 the Potency was 7.43 µM (active).
With CCCCOCCOc1nc(-c2ccc(C(=O)O)c(F)c2)sc1C the “viability (% of DMSO)” value was 149% (inactive).
For CCCCC[C@H](O)C=C[C@H]1[C@H](O)CC(=O)[C@H]1CC=CCCCC(=O)O, the “viability (% of DMSO)” value was 118% (inactive).
With CC[C@H](C)C(=O)O[C@H]1C[C@H](O)C=C2C=C[C@H](C)[C@H](CC[C@@H](O)C[C@@H](O)CC(=O)O)[C@H]21 the “viability (% of DMSO)” value was 95.9% (inactive).
For CN1CCN(c2ncc(-c3cc(Cl)cc(Cl)c3Cl)c(N)n2)CC1, the Potency was 23.5 µM (active).
In the case of C[C@@H](O)[C@H]1C(=O)N2C(C(=O)OCOC(=O)C(C)(C)C)=C(SC3CN(C4=NCCS4)C3)[C@H](C)[C@H]12, the “viability (% of DMSO)” value is reported as 85.6% (inactive).
In the case of COC1CCC(C(=O)c2ccc3nc4c(cc3c2)CCCO4)CC1 (configuration not stated), the Potency is reported as 16.6 µM (active).
With CN(C)c1ccccc1CN1CCCN(Cc2ccccc2N(C)C)C1c1ccncc1 the Potency was 20.9 µM (active).
With CNC(=O)c1cc(COc2nnc(Nc3ccc(Cl)cc3)c3ccoc23)ccn1 the “viability (% of DMSO)” value was 86.3% (inactive).
For COc1cc2ncn(-c3cc(OCc4ccccc4S(C)(=O)=O)c(C#N)s3)c2cc1OC, the “viability (% of DMSO)” value was 85.5% (inactive).
With CCOC(=O)[C@@H](N)CCC(=O)N[C@@H](CSCc1ccccc1)C(=O)N[C@@H](C(=O)OCC)c1ccccc1 the Potency was 26.4 µM (active).
For O=C1CN2Cc3c(ccc(Cl)c3Cl)N=C2N1, the Potency was 29.6 µM (active).
For COC(=O)[C@H](c1ccccc1Cl)N1CCc2sccc2C1, the “viability (% of DMSO)” value was 104% (inactive).
With Cc1ccc(S(=O)(=O)Nc2nc3ccccc3nc2Nc2ccc3nsnc3c2)cc1 the Potency was 0.575 µM (active).
With COc1cc(F)c(C(C)C)cc1-c1ccc(C(F)(F)F)cc1CN1C(=O)O[C@H](c2cc(C(F)(F)F)cc(C(F)(F)F)c2)[C@@H]1C the “viability (% of DMSO)” value was 100% (inactive).
With Cn1cc(-c2ccc3nnc(Sc4ccc5ncccc5c4)n3n2)cn1 the Potency was 0.469 µM (active).
With N#CC(c1ccnc(NCCc2cccnc2)n1)c1nc2ccccc2s1 (configuration not stated) the Potency was 11.8 µM (active).
In the case of C[C@@H]1C[C@H]2[C@@H]3CCC4=CC(=O)C=C[C@]4(C)[C@@]3(F)[C@@H](O)C[C@]2(C)[C@@]1(O)C(=O)CO, the “viability (% of DMSO)” value is reported as 104% (inactive).
For COc1cccc(OC)c1-c1cc(C(=O)NC2(C(=O)O)C3CC4CC(C3)CC2C4)nn1-c1ccnc2cc(Cl)ccc12 (configuration not stated), the “viability (% of DMSO)” value was 139% (inactive).
With CCC(c1ccc(O)cc1)C(CC)c1ccc(O)cc1 (configuration not stated) the Potency was 0.0026 µM (active).
With Cc1ccc(NC(=O)c2ccc(CN3CCN(C)CC3)cc2)cc1Nc1nc(-c2cccnc2)cs1 the Potency was 6.62 µM (active).
